Calls of active or inactive are those of the source. The calls were made as follows: active = hit-call score of the fitted dose curve at least 0.9, where 1 is the maximum; inactive = score below 0.9.
How the values were obtained:
[1] = read-out: Transforming growth factor beta 1 (TGFb1), TGFB1 (gene 7040); test: BSK_KF3CT_TGFb1: BioMAP Diversity Plus: KF3CT Assay for Transforming growth factor beta 1 (TGFb1) Biomarker Activity (AID 2283072); conditions: primary human keratinocytes with fibroblasts; actives raise or lower the signal
Summary of the method: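 TGF-b1 ELISA on a 24 h dosed co-culture of human keratinocytes and foreskin fibroblasts; cytotoxicity tracked in parallel cultures by SRB staining.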

[2] = read-out: C-C motif chemokine 2 (Homo sapiens) (UniProt P13500); test: BSK_KF3CT_MCP1: BioMAP Diversity Plus: KF3CT Assay for Monocyte Chemoattractant Protein 1 (MCP1/CCL2) Biomarker Activity (AID 2283073); conditions: primary human keratinocytes with fibroblasts; actives raise or lower the signal
Summary of the method: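 KF3CT skin co-culture (keratinocytes/foreskin fibroblasts), 24 h post-dose; MCP-1 by ELISA; gain/loss of signal fit bidirectionally vs DMSO baseline.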

[3] = read-out: Matrix Metallopeptidase 9 (MMP9), MMP9 (gene 4318); test: BSK_KF3CT_MMP9: BioMAP Diversity Plus: KF3CT Assay for Matrix Metallopeptidase 9 (MMP9) Biomarker Activity (AID 2283074); conditions: primary human keratinocytes with fibroblasts; actives raise or lower the signal;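 as to AC50: MMP9 protein level quantified by ELISA in the co-culture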
Summary of the method: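 MMP-9 quantified by ELISA after 24 h chemical treatment of primary human skin keratinocyte/fibroblast co-cultures; gain or loss fitted against DMSO, with parallel SRB staining (0.1% SRB, 560 nm) for overt cytotoxicity.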

[4] = read-out: urokinase plasminogen activator (uPA), PLAU (gene 5328); test: BSK_KF3CT_uPA: BioMAP Diversity Plus: KF3CT Assay for urokinase plasminogen activator (uPA) Biomarker Activity (AID 2283075); conditions: primary human keratinocytes with fibroblasts; actives raise or lower the signal
Summary of the method: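 ELISA read-out of uPA 24 h after dosing human skin keratinocytes co-cultured with foreskin fibroblasts. Signal change fitted both ways relative to DMSO; sulforhodamine B on parallel cultures marks overt cytotoxicity.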

[5] = read-out: CD40, CD40 (gene 958); test: BSK_LPS_CD40: BioMAP Diversity Plus: LPS Assay for CD40 Biomarker Activity (AID 2283076); conditions: primary human HUVEC with PBMC; actives raise or lower the signal
Summary of the method: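 ELISA readout of CD40 in HUVEC/PBMC co-culture (BSK_LPS system), 24 h post-dosing; bidirectional curve fit, DMSO baseline; parallel SRB total-protein staining for cytotoxicity.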

[6] = read-out: E-selectin (Homo sapiens) (UniProt P16581); test: BSK_LPS_Eselectin: BioMAP Diversity Plus: LPS Assay for Eselectin Biomarker Activity (AID 2283077); conditions: primary human HUVEC with PBMC; actives raise or lower the signal
Summary of the method: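 ELISA readout of E-selectin, 24 h post-dose, HUVEC + PBMC co-culture (LPS system). Gain or loss of signal vs DMSO baseline, bidirectional fit.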

[7] = read-out: Interleukin-8 (IL8), CXCL8 (gene 3576); test: BSK_LPS_IL8: BioMAP Diversity Plus: LPS Assay for Interleukin-8 (IL8) Biomarker Activity (AID 2283078); conditions: primary human HUVEC with PBMC; actives raise or lower the signal
Summary of the method: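 HUVEC + PBMC co-culture, LPS-activated; test chemicals dosed, IL-8 read by ELISA at 24 h. Bidirectional curve fit vs DMSO baseline (gain or loss of signal).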

[8] = BSK_LPS_SRB: Viability Assessment in the BioMAP Diversity Plus: LPS Assay (AID 2283079); conditions: primary human HUVEC with PBMC;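 also: total protein by sulforhodamine B absorbance as a cytotoxicity measure; measured one day after compound addition; fitted in both directions against DMSO so loss or gain of signal counts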
Summary of the method: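 HUVEC + PBMC co-culture, LPS-stimulated; compound 24 h. 10% TCA fix, 0.1% SRB stain, A560. Bidirectional fit vs DMSO.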

[9] = read-out: Interleukin-1 alpha (IL1a), IL1A (gene 3552); test: BSK_LPS_IL1a: BioMAP Diversity Plus: LPS Assay for Interleukin-1 alpha (IL1a) Biomarker Activity (AID 2283080); conditions: primary human HUVEC with PBMC; actives raise or lower the signal
Summary of the method: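 HUVEC/PBMC co-culture, LPS system; 24 h after dosing; IL-1a by ELISA; gain or loss of signal fitted bidirectionally vs DMSO baseline.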

[10] = read-out: Monocyte Chemoattractant Protein-1 (MCP1), CCL2 (gene 6347); test: BSK_LPS_MCP1: BioMAP Diversity Plus: LPS Assay for Monocyte Chemoattractant Protein-1 (MCP1) Biomarker Activity (AID 2283081); conditions: primary human HUVEC with PBMC; actives raise or lower the signal;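 as to AC50: secreted MCP-1 protein quantified by ELISA in culture supernatant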
Summary of the method: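 ELISA read-out of MCP-1 after 24 h chemical dosing of a human umbilical vein endothelial cell/peripheral blood mononuclear cell co-culture stimulated with LPS. Gain or loss of signal fitted relative to DMSO controls.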

[11] = BSK_LPS_PGE2: BioMAP Diversity Plus: LPS Assay for Prostaglandin E2 (PGE2) Biomarker Activity (AID 2283082); conditions: primary human HUVEC with PBMC; actives raise or lower the signal;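 as to AC50: secreted prostaglandin E2 measured by ELISA in LPS-stimulated co-culture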
Summary of the method: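 Primary human endothelial cells and blood mononuclear cells, co-cultured with LPS, receive test chemical; PGE2 ELISA follows at 24 h, with SRB-stained parallel cultures flagging cytotoxicity.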

[12] = read-out: Macrophage colony-stimulating factor (MCSF), CSF1 (gene 1435); test: BSK_LPS_MCSF: BioMAP Diversity Plus: LPS Assay for Macrophage colony-stimulating factor (MCSF) Biomarker Activity (AID 2283083); conditions: primary human HUVEC with PBMC; actives raise or lower the signal
Summary of the method: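 HUVEC + PBMC co-culture (human primary), 24 h post-dose; M-CSF by ELISA; gain/loss of signal fitted bidirectionally vs DMSO baseline.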

[13] = read-out: Tissue Factor, F3 (gene 2152); test: BSK_LPS_TissueFactor: BioMAP Diversity Plus: LPS Assay for Tissue Factor Biomarker Activity (AID 2283084); conditions: primary human HUVEC with PBMC; actives raise or lower the signal
Summary of the method: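 HUVEC/PBMC co-culture, LPS-activated; CD142 ELISA read 24 h post-dose; bidirectional curve fit vs DMSO negative control.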

[14] = read-out: Tumor necrosis factor (Homo sapiens) (UniProt P01375); test: BSK_LPS_TNFa: BioMAP Diversity Plus: LPS Assay for Tumour Necrosis Factor alpha (TNFa) Biomarker Activity (AID 2283085); conditions: primary human HUVEC with PBMC; actives raise or lower the signal;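 as to AC50: TNFa protein level quantified by ELISA in the co-culture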
Summary of the method: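 ELISA-based TNFa endpoint in a human endothelial–PBMC co-culture sampled 24 h post-exposure. Curves were fitted in both directions using DMSO as baseline of activity.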

[15] = read-out: Vascular cell adhesion molecule 1 (VCAM1), VCAM1 (gene 7412); test: BSK_LPS_VCAM1: BioMAP Diversity Plus: LPS Assay for Vascular cell adhesion molecule 1 (VCAM1) Biomarker Activity (AID 2283086); conditions: primary human HUVEC with PBMC; actives raise or lower the signal
Summary of the method: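 Measured by ELISA: VCAM-1 in LPS-activated HUVEC/PBMC co-cultures 24 h after treatment. Values reflect bidirectional fitting with DMSO as baseline.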

[16] = read-out: CD38, CD38 (gene 952); test: BSK_SAg_CD38: BioMAP Diversity Plus: SAg Assay for CD38 Biomarker Activity (AID 2283087); conditions: primary human HUVEC with PBMC; actives raise or lower the signal
Summary of the method: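 Measures CD38 on a human endothelial/PBMC co-culture driven by SEB and TSST-1, 24 h after compound exposure, using ELISA with fluorescence detection; DMSO defines baseline for bidirectional curve fitting.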

[17] = read-out: CD40, CD40 (gene 958); test: BSK_SAg_CD40: BioMAP Diversity Plus: SAg Assay for CD40 Biomarker Activity (AID 2283088); conditions: primary human HUVEC with PBMC; actives raise or lower the signal
Summary of the method: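 HUVEC/PBMC co-culture, 24 h post-dose; CD40 by ELISA, fluorescence intensity; bidirectional fit vs DMSO negative control.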

[18] = read-out: CD69, CD69 (gene 969); test: BSK_SAg_CD69: BioMAP Diversity Plus: SAg Assay for CD69 Biomarker Activity (AID 2283089); conditions: primary human HUVEC with PBMC; actives raise or lower the signal;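 as to AC50: cell surface CD69 protein quantified by ELISA with fluorescence detection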
Summary of the method: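 HUVEC co-cultured with PBMC were dosed with chemical, and CD69 was measured by ELISA with fluorescence read-out 24 h later. Bidirectional curve fitting used DMSO as negative control and activity baseline.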

[19] = read-out: Monocyte Chemoattractant Protein-1 (MCP1), CCL2 (gene 6347); test: BSK_SAg_MCP1: BioMAP Diversity Plus: SAg Assay for Monocyte Chemoattractant Protein-1 (MCP1) Biomarker Activity (AID 2283090); conditions: primary human HUVEC with PBMC; actives raise or lower the signal
Summary of the method: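 Values derive from bidirectional fitting of ELISA-measured MCP1 against DMSO controls. Readings were taken 24 h after dosing human vascular endothelial cells co-cultured with peripheral blood mononuclear cells under superantigen stimulation.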

[20] = read-out: TIMP metallopeptidase inhibitor 2 (TIMP2), TIMP2 (gene 7077); test: BSK_KF3CT_TIMP2: BioMAP Diversity Plus: KF3CT Assay for TIMP metallopeptidase inhibitor 2 (TIMP2) Biomarker Activity (AID 2283071); conditions: primary human keratinocytes with fibroblasts; actives raise or lower the signal
Summary of the method: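 Measurements come from ELISA detection of TIMP-2 at 24 hours in a dosed human keratinocyte and foreskin fibroblast co-culture. DMSO serves as negative control and baseline.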

Measured: AC50

Tumor necrosis factor (Homo sapiens), sequence (P01375 whole entry, looked up): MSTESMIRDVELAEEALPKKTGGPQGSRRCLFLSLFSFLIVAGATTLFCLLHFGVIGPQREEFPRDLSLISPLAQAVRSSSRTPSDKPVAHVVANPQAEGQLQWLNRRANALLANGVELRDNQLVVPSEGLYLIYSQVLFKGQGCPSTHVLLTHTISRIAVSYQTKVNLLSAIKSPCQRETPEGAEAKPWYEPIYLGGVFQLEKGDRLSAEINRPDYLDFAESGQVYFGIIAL
E-selectin (Homo sapiens), sequence (P16581 whole entry, looked up): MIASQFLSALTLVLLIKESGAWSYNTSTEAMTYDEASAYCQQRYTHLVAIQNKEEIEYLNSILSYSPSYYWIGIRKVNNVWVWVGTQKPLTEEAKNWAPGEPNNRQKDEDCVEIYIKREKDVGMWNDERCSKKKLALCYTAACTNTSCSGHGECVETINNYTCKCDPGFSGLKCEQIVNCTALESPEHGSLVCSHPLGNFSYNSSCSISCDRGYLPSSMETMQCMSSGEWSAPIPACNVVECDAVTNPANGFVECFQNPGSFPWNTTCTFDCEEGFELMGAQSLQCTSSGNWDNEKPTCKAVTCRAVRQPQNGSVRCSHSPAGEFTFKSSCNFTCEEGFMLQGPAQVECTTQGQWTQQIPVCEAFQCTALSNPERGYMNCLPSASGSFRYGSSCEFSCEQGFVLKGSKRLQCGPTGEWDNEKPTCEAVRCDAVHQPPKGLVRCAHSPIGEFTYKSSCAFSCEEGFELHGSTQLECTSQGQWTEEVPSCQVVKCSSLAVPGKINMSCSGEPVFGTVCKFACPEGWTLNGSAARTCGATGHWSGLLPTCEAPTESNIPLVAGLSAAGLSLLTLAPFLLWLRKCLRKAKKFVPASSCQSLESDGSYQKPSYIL

CO[C@@H]1[C@H](OC(=O)NC(=O)CCl)CC[C@]2(CO2)[C@H]1[C@@]1(C)O[C@@H]1CC=C(C)C
active: [3] 6.36 µM | [5] 3.77 µM | [6] 9.98 µM | [9] 6.19 µM | [11] 6.2 µM | [12] 3.16 µM | [14] 10 µM | [15] 7.31 µM | [16] 6.2 µM | [17] 7.52 µM
inactive: [1] | [2] | [4] | [7] | [8] | [10] | [13] | [18] | [19]

C1=Cc2cccc3cccc1c23
not listed: [2] | [13] | [19]
inactive: all other assays above

ClC1=C(Cl)[C@]2(Cl)[C@H]3[C@H]([C@@H]4C=C[C@H]3C4)[C@@]1(Cl)C2(Cl)Cl
inactive: [11]
active: [1] 22.4 µM | [2] 22.3 µM | [3] 11.6 µM | [4] 28.7 µM | [5] 32.1 µM | [6] 33.5 µM | [7] 33.8 µM | [8] 30.5 µM | [9] 28.9 µM | [10] 36.8 µM | [12] 31.6 µM | [14] 31.5 µM | [15] 29.8 µM | [16] 16.8 µM | [17] 27.9 µM | [18] 27.5 µM

CCCCCCCCOC(=O)c1ccc(C(=O)OCCCCCCCC)c(C(=O)OCCCCCCCC)c1
not listed: [2]
inactive: all other assays above

O=[N+]([O-])C(Br)(CO)CO
inactive: [2] | [11]
active: [1] 32 µM | [3] 34.4 µM | [4] 36.8 µM | [5] 29 µM | [6] 32.8 µM | [7] 34.2 µM | [8] 29.6 µM | [9] 34 µM | [10] 25.9 µM | [12] 28.9 µM | [14] 31.7 µM | [15] 30.1 µM | [16] 31.3 µM | [17] 28.1 µM | [18] 28.5 µM | [19] 31.1 µM

CCC[CH2][Sn]([Cl])([CH2]CCC)[CH2]CCC
active: [20] 0.246 µM | [1] 0.692 µM | [4] 0.148 µM | [5] 0.148 µM | [6] 0.148 µM | [7] 0.148 µM | [8] 0.269 µM | [9] 0.344 µM | [10] 0.148 µM | [12] 0.615 µM | [14] 0.248 µM | [15] 0.148 µM | [16] 0.248 µM | [17] 0.148 µM | [18] 0.148 µM | [19] 0.148 µM
inactive: [11]

— PubChem BioAssay (EPA / NIEHS)
